# Results reported in ChEMBL document CHEMBL1961873, “Compounds: GSK PKIS; Assays: Nanosyn kinase panel” (2012).
# What was measured:
# [1] = target: Serine/threonine-protein kinase 4 (Homo sapiens) (UniProt Q13043); conditions: at 0.1 µM
# [2] = target: Serine/threonine-protein kinase 4 (Homo sapiens) (UniProt Q13043); conditions: at 1 µM
# [3] = target: Serine/threonine-protein kinase 3 (Homo sapiens) (UniProt Q13188); conditions: at 0.1 µM
# [4] = target: Serine/threonine-protein kinase 3 (Homo sapiens) (UniProt Q13188); conditions: at 1 µM
# [5] = target: Serine/threonine-protein kinase 26 (Homo sapiens) (UniProt Q9P289); conditions: at 0.1 µM
# [6] = target: Serine/threonine-protein kinase 26 (Homo sapiens) (UniProt Q9P289); conditions: at 1 µM
# [7] = target: Serine/threonine-protein kinase PAK 1 (Homo sapiens) (UniProt Q13153); conditions: at 0.1 µM
# [8] = target: Serine/threonine-protein kinase PAK 1 (Homo sapiens) (UniProt Q13153); conditions: at 1 µM
# [9] = target: Serine/threonine-protein kinase PAK 2 (Homo sapiens) (UniProt Q13177); conditions: at 0.1 µM
# [10] = target: Serine/threonine-protein kinase PAK 2 (Homo sapiens) (UniProt Q13177); conditions: at 1 µM
# [11] = target: Serine/threonine-protein kinase PAK 3 (Homo sapiens) (UniProt O75914); conditions: at 0.1 µM
# [12] = target: Serine/threonine-protein kinase PAK 3 (Homo sapiens) (UniProt O75914); conditions: at 1 µM
# [13] = target: Serine/threonine-protein kinase PAK 5 (Homo sapiens) (UniProt Q9P286); conditions: at 0.1 µM
# [14] = target: Serine/threonine-protein kinase PAK 5 (Homo sapiens) (UniProt Q9P286); conditions: at 1 µM
# [15] = target: Serine/threonine-protein kinase PAK 6 (Homo sapiens) (UniProt Q9NQU5); conditions: at 0.1 µM
# [16] = target: Serine/threonine-protein kinase PAK 6 (Homo sapiens) (UniProt Q9NQU5); conditions: at 1 µM
# [17] = system: Tyrosine-protein kinase ABL1 (Homo sapiens), P00519 [E255K]; conditions: at 0.1 µM
# [18] = system: Tyrosine-protein kinase ABL1 (Homo sapiens), P00519 [E255K]; conditions: at 1 µM
# [19] = system: Tyrosine-protein kinase ABL1 (Homo sapiens), P00519 [H396P]; conditions: at 0.1 µM
# [20] = system: Tyrosine-protein kinase ABL1 (Homo sapiens), P00519 [H396P]; conditions: at 1 µM
# [21] = system: Tyrosine-protein kinase ABL1 (Homo sapiens), P00519 [M351T]; conditions: at 0.1 µM
# [22] = system: Tyrosine-protein kinase ABL1 (Homo sapiens), P00519 [M351T]; conditions: at 1 µM
# [23] = system: Tyrosine-protein kinase ABL1 (Homo sapiens), P00519 [Q252H]; conditions: at 0.1 µM
# [24] = system: Tyrosine-protein kinase ABL1 (Homo sapiens), P00519 [Q252H]; conditions: at 1 µM
# [25] = system: Tyrosine-protein kinase ABL1 (Homo sapiens), P00519 [T315I]; conditions: at 0.1 µM
# [26] = system: Tyrosine-protein kinase ABL1 (Homo sapiens), P00519 [T315I]; conditions: at 1 µM
# [27] = system: Tyrosine-protein kinase ABL1 (Homo sapiens), P00519 [Y253F]; conditions: at 0.1 µM
# [28] = system: Tyrosine-protein kinase ABL1 (Homo sapiens), P00519 [Y253F]; conditions: at 1 µM
# [29] = target: Tyrosine-protein kinase ABL1 (Homo sapiens) (UniProt P00519); conditions: at 0.1 µM
# [30] = target: Tyrosine-protein kinase ABL1 (Homo sapiens) (UniProt P00519); conditions: at 1 µM
# [31] = target: ALK tyrosine kinase receptor (Homo sapiens) (UniProt Q9UM73); conditions: at 0.1 µM
# [32] = target: ALK tyrosine kinase receptor (Homo sapiens) (UniProt Q9UM73); conditions: at 1 µM
# [33] = target: Tyrosine-protein kinase ABL2 (Homo sapiens) (UniProt P42684); conditions: at 0.1 µM
# [34] = target: Tyrosine-protein kinase ABL2 (Homo sapiens) (UniProt P42684); conditions: at 1 µM
# [35] = target: Tyrosine-protein kinase receptor UFO (Homo sapiens) (UniProt P30530); conditions: at 0.1 µM
# [36] = target: Tyrosine-protein kinase receptor UFO (Homo sapiens) (UniProt P30530); conditions: at 1 µM
# [37] = target: Tyrosine-protein kinase Blk (Homo sapiens) (UniProt P51451); conditions: at 0.1 µM
# [38] = target: Tyrosine-protein kinase Blk (Homo sapiens) (UniProt P51451); conditions: at 1 µM
# [39] = target: Cytoplasmic tyrosine-protein kinase BMX (Homo sapiens) (UniProt P51813); conditions: at 0.1 µM
# [40] = target: Cytoplasmic tyrosine-protein kinase BMX (Homo sapiens) (UniProt P51813); conditions: at 1 µM
# [41] = target: Protein-tyrosine kinase 6 (Homo sapiens) (UniProt Q13882); conditions: at 0.1 µM
# [42] = target: Protein-tyrosine kinase 6 (Homo sapiens) (UniProt Q13882); conditions: at 1 µM
# [43] = target: Tyrosine-protein kinase BTK (Homo sapiens) (UniProt Q06187); conditions: at 0.1 µM
# [44] = target: Tyrosine-protein kinase BTK (Homo sapiens) (UniProt Q06187); conditions: at 1 µM
# [45] = target: Tyrosine-protein kinase CSK (Homo sapiens) (UniProt P41240); conditions: at 0.1 µM
# [46] = target: Tyrosine-protein kinase CSK (Homo sapiens) (UniProt P41240); conditions: at 1 µM
# [47] = target: Discoidin domain-containing receptor 2 (Homo sapiens) (UniProt Q16832); conditions: at 0.1 µM
# [48] = target: Discoidin domain-containing receptor 2 (Homo sapiens) (UniProt Q16832); conditions: at 1 µM
# [49] = target: Epidermal growth factor receptor (Homo sapiens) (UniProt P00533); conditions: at 0.1 µM
# [50] = target: Epidermal growth factor receptor (Homo sapiens) (UniProt P00533); conditions: at 1 µM
# [51] = system: Epidermal growth factor receptor (Homo sapiens), P00533 [L858R]; conditions: at 0.1 µM
# [52] = system: Epidermal growth factor receptor (Homo sapiens), P00533 [L858R]; conditions: at 1 µM
# [53] = system: Epidermal growth factor receptor (Homo sapiens), P00533 [L861Q]; conditions: at 0.1 µM
# [54] = system: Epidermal growth factor receptor (Homo sapiens), P00533 [L861Q]; conditions: at 1 µM
# [55] = system: Epidermal growth factor receptor (Homo sapiens), P00533 [T790M]; conditions: at 0.1 µM
# [56] = system: Epidermal growth factor receptor (Homo sapiens), P00533 [T790M]; conditions: at 1 µM
# Chain of Serine/threonine-protein kinase PAK 3 (Homo sapiens) (O75914 whole entry, looked up): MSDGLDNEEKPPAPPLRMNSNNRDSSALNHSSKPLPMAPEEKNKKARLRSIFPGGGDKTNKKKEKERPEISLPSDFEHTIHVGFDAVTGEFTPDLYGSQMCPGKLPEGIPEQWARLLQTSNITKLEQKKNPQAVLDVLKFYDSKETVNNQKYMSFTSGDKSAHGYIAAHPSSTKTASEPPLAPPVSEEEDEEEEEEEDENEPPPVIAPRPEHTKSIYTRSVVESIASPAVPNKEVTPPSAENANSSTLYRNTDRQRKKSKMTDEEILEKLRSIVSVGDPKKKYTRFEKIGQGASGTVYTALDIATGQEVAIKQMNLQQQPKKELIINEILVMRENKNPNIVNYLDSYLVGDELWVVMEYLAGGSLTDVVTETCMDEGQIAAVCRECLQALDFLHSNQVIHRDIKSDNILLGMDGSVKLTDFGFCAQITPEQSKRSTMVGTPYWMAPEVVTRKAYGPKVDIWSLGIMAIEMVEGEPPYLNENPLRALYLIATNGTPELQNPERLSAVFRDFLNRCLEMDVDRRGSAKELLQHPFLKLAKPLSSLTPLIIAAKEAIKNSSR
# Chain of Discoidin domain-containing receptor 2 (Homo sapiens) (Q16832 whole entry, the tested form may be a part): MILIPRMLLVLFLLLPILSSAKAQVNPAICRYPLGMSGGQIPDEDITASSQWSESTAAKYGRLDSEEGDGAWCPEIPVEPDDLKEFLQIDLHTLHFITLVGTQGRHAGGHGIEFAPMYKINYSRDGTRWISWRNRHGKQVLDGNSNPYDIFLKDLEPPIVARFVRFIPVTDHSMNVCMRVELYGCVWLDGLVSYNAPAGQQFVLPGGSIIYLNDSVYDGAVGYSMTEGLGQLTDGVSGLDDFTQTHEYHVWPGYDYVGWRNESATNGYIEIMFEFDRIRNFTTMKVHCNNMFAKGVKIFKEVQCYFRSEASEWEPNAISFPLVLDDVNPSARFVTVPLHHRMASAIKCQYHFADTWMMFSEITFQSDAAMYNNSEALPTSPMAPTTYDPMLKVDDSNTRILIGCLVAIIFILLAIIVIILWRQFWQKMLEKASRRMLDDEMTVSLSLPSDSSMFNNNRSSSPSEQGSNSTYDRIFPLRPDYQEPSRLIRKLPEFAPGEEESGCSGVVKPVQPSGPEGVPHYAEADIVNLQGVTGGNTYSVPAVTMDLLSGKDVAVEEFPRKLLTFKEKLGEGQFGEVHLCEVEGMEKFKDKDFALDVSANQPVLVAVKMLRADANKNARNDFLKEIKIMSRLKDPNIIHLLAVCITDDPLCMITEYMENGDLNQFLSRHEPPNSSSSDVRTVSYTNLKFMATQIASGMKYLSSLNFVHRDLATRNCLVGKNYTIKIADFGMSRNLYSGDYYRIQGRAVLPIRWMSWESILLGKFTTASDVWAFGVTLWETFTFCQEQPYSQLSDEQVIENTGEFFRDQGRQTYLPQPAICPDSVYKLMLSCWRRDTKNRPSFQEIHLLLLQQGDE
# Chain of ALK tyrosine kinase receptor (Homo sapiens) (Q9UM73 19-1620 limits assumed): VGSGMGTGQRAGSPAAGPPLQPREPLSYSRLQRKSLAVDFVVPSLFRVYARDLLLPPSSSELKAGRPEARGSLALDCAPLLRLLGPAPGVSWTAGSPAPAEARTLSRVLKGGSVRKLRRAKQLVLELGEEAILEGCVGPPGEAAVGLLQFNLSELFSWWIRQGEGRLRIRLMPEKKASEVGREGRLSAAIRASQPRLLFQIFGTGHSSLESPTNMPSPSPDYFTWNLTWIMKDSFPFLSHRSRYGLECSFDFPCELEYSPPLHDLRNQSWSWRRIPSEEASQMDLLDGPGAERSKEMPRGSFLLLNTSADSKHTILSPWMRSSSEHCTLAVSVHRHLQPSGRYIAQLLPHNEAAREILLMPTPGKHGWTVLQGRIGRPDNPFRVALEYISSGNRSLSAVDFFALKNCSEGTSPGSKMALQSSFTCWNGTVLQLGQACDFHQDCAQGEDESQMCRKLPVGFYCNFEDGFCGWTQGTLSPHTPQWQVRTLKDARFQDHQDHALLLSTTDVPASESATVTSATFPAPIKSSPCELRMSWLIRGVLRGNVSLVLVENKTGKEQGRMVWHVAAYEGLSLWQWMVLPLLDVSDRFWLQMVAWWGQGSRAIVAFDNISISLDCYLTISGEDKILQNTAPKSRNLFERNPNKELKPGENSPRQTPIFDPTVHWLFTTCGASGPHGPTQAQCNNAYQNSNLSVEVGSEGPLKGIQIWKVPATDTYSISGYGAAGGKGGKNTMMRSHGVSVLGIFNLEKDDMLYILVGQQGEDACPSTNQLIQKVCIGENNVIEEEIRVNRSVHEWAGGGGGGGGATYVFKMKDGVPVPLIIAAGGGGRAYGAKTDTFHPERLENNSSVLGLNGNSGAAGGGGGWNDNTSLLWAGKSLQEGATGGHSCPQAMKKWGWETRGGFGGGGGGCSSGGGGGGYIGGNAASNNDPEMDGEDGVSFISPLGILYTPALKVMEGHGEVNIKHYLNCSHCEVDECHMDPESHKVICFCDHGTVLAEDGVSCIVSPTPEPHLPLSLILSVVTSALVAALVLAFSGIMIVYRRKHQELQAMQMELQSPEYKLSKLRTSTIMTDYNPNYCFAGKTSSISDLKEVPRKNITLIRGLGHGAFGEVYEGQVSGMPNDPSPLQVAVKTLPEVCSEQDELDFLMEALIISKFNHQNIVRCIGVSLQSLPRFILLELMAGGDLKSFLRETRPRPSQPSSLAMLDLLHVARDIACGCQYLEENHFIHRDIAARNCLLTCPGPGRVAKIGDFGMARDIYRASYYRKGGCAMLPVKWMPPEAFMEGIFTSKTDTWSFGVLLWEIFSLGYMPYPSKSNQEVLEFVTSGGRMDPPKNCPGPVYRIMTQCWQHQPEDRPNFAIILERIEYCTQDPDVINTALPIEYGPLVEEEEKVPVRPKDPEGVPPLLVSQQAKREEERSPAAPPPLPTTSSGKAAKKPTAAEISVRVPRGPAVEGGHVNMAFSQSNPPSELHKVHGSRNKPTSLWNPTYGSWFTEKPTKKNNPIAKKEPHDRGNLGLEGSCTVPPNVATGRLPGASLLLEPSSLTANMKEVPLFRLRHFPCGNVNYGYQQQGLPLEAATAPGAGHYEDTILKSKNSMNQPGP
# Chain of Serine/threonine-protein kinase 3 (Homo sapiens) (Q13188 whole entry): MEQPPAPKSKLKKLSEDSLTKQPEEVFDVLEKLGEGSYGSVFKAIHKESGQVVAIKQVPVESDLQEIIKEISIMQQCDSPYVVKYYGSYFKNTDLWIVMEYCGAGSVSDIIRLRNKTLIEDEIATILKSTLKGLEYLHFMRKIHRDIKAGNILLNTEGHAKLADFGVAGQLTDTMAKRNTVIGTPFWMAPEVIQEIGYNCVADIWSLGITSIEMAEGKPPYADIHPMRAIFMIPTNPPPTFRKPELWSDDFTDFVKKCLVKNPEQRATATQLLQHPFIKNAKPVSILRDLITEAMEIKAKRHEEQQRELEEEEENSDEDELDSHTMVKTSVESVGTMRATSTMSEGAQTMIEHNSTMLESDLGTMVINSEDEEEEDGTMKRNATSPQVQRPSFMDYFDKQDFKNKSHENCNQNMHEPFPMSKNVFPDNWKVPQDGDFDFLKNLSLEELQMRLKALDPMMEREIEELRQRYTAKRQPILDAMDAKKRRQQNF
# Chain of Serine/threonine-protein kinase PAK 2 (Homo sapiens) (Q13177 whole entry): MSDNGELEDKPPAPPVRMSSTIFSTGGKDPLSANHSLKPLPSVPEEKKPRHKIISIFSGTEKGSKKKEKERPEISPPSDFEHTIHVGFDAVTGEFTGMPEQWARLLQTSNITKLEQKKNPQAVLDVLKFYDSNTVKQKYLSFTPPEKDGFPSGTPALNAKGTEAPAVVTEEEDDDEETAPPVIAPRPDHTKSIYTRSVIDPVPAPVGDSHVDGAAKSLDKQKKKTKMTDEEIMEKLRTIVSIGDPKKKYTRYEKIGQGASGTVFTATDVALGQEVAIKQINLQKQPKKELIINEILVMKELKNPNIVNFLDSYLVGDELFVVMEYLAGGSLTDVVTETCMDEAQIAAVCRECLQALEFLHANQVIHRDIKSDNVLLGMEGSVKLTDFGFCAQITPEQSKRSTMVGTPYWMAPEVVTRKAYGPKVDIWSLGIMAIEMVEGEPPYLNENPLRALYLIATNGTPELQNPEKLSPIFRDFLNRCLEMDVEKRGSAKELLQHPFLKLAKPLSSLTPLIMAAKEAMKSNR
# Chain of Serine/threonine-protein kinase PAK 5 (Homo sapiens) (Q9P286 whole entry, looked up): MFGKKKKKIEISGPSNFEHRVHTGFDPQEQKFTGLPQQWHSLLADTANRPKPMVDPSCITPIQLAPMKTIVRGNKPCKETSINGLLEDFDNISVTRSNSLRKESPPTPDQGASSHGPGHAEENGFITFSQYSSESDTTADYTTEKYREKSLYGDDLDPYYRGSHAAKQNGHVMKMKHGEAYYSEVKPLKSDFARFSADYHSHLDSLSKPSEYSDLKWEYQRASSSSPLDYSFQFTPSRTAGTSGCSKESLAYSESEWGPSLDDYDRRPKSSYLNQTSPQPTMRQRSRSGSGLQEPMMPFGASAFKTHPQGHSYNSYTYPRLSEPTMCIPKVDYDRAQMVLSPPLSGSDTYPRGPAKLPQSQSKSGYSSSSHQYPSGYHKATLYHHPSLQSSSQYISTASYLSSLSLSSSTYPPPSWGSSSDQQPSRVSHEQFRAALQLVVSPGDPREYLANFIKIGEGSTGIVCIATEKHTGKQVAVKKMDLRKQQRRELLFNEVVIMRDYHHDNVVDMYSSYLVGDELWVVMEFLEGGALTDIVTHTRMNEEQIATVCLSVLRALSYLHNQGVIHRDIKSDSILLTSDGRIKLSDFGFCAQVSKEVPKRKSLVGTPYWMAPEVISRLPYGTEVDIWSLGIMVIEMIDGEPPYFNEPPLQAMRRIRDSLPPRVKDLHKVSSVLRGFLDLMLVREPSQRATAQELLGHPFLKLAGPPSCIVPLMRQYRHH
smiles,measurement,setting,value
CNC(=O)Oc1cc(C)c(/C=C/c2cncc(C(=O)NC)c2)c(C)c1,inhibition,[1],4.28%
same,inhibition,[2],7.77%
same,inhibition,[3],4.88%
same,inhibition,[4],4.5%
same,inhibition,[5],-0.01%
same,inhibition,[6],-0.02%
same,inhibition,[7],3.48%
same,inhibition,[8],5.41%
same,inhibition,[9],1.99%
same,inhibition,[10],1.98%
same,inhibition,[11],1.98%
same,inhibition,[12],3.68%
same,inhibition,[13],-4.59%
same,inhibition,[14],-1.52%
same,inhibition,[15],5.83%
same,inhibition,[16],-0.24%
same,inhibition,[17],7.72%
same,inhibition,[18],50.5%
same,inhibition,[19],17.9%
same,inhibition,[20],66.5%
same,inhibition,[21],18.4%
same,inhibition,[22],65%
same,inhibition,[23],14.5%
same,inhibition,[24],58.6%
same,inhibition,[25],1.76%
same,inhibition,[26],3.56%
same,inhibition,[27],23%
same,inhibition,[28],69.2%
same,inhibition,[29],12.9%
same,inhibition,[30],55.8%
same,inhibition,[31],2.46%
same,inhibition,[32],14.2%
same,inhibition,[33],9.35%
same,inhibition,[34],64.3%
same,inhibition,[35],-1.68%
same,inhibition,[36],1.31%
same,inhibition,[37],2.38%
same,inhibition,[38],17.7%
same,inhibition,[39],6.61%
same,inhibition,[40],48.2%
same,inhibition,[41],17.1%
same,inhibition,[42],66.2%
same,inhibition,[43],3.71%
same,inhibition,[44],7.17%
same,inhibition,[45],7.8%
same,inhibition,[46],23%
same,inhibition,[47],1.69%
same,inhibition,[48],4.31%
same,inhibition,[49],1.01%
same,inhibition,[50],3.7%
same,inhibition,[51],1.37%
same,inhibition,[52],18.1%
same,inhibition,[53],1.07%
same,inhibition,[54],2.38%
same,inhibition,[55],0.88%
same,inhibition,[56],0.02%
